From PubChem
A selection: hits, their analogues and other compounds. The true share with any hit is near 0.77%.
LmPK inh – LmPK (Leishmania mexicana) enzyme inhibition. Potency, µM (titrated, usually from 57.5 µM), for inactives: at the top dose activity change, negative = inhibition, most hits filed as inhibitors. purified LmPK, Kinase-Glo ATP luminescence, 1 h. AID 1721. Q27686. hit rate 0.37% among 290,000; also: % is scaled to controls: 0 for no effect and ±100 for the full control effect
Target sequence (Q27686 whole entry, looked up): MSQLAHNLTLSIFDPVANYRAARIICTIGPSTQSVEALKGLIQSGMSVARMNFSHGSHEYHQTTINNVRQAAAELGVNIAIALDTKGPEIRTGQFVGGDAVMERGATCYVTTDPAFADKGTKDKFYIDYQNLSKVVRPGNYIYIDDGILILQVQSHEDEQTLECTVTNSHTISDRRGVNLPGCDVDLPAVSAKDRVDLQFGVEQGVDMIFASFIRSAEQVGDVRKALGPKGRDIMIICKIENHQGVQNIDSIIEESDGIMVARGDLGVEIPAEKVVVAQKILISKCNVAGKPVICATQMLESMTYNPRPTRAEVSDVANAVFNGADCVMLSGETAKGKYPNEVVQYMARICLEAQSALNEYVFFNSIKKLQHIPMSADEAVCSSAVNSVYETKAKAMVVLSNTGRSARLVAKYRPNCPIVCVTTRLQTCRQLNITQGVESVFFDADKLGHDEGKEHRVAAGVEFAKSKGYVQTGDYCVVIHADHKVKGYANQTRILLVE
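In 50 mM imidazole pH 7.2 with 7 mM MgCl2, LmPK (0.1 nM) turned over PEP (0.5 mM) and ADP (0.1 mM) for 1 h at room temperature. Luciferase read-out of ATP.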
RE007 growth inh – less growth of the S. pombe RE007 Vpr strain. S. pombe RE007 Vpr strain, BacTiter-Glo ATP luminescence, 24 h. Potency, µM (titrated, usually from 92.2 µM), for the others: top-dose activity change, negative = less growth, actives largely listed as inhibitors. hit rate 0.21% among 360,000. AID 651644; active = well fitted falling curve with a large enough effect; inconclusive = small, poorly fitted or top-dose-only effect; inactive = no such curve, though single readings can be large or run the other way; also: % is scaled to controls: 0 for no effect and ±100 for the full control effect; nearly all actives have a fitted effect of over 50% in size
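Fission yeast strain RE007, carrying one chromosomally integrated HIV-1 vpr copy, was seeded at OD 0.01 in PMG+AL medium with 23 nL pinned compound. After 24 h at 30 °C and 99% humidity, viability was read by BacTiter-Glo luminescence.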
TbPYK inhibitor – T. brucei pyruvate kinase inhibition; hit rate 0.12% among 410,000; Potency, µM (top dose mostly 76.8 µM), for inactives: top-dose activity, negative = inhibition, most hits filed as inhibitors; TbPYK enzyme, Kinase-Glo Plus ATP luminescence, 45 min; AID 624173; Q57TT1; also: % is scaled to controls: 0 for no effect and ±100 for the full control effect; nearly all actives have a fitted effect of over 50% in size
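Quantitative HTS: titrated library compounds versus trypanosomal pyruvate kinase in TEA buffer (pH 7.2) containing KCl, MgCl2, BSA and Tween-20. Reactions were initiated with ADP, 130 uM final. Kinase-Glo Plus luminescence was read after 45 min at RT.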
NS1 inh – influenza NS1 inhibition | Potency, µM (doses to about 46.1 µM), without a hit: at the top dose activity, positive = more growth | hit rate 0.4% among 270,000 | AID 2326; calls by dose curve; also: actives are rising curves; nearly all actives have a fitted effect of over 50% in size
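OD600 was taken as the measure of yeast growth restored by compound in an NS1-expressing S. cerevisiae strain. Cells had been washed out of glucose medium and diluted 1:100 into galactose -URA medium, pH 6.0.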
An asterisk follows results filed as active; u = inconclusive; x = not tested or not shown; ! = not confirmed by another sample; [ ] = dose if it differs, or a comment. Unless noted, calls follow the shape of the dose curve; as a rule, active = well fitted curve in the direction sought with a large enough effect; inconclusive = small, poorly fitted or top-dose-only effect, or another doubt; inactive = no such curve, though single readings can be large; an effect the other way counts as inactive or inconclusive. Potency is read from the fitted curve at half-maximal effect.

SMILES	LmPK inh	RE007 growth inh	TbPYK inhibitor	NS1 inh
C[C@@H]1O[C@@]2(CS1)CN1CCC2CC1	x	x	-7.0%	x
CCC(=O)N1CCc2cc(CNC(=O)c3cccc(N(C)C)c3)ccc21	x	x	-3.5%	x
CC(C)N1[N]C(=C2C=c3cc(O)ccc3=N2)c2c(N)ncnc21	x	x	6.3%	x
C=CCc1cccc([C@@H]2[C@@H](C)CC[C@H]3C(=O)N4[C@@H](c5cc(OC)c(OC)c(OC)c5)c5[nH]c6ccccc6c5C[C@H]4C(=O)N23)c1	1.7%	x	x	22.4µM*
N#CC1=C2SCN(c3ccccc3)CN2C(=O)CC1c1c(Cl)cccc1Cl (stereo not drawn)	-12.3%	-3.6%	2.51µM*	11.2µM*
C=C1CCC(O)C/C1=C/C=C1\CCC[C@]2(C)[C@@H]([C@H](C)/C=C/[C@H](C)C(C)C)CC[C@@H]12 (stereo partly drawn)	x	x	-4.1%	x
CC(C)(C)c1ccc(OCC(=O)NCC2(N3CCOCC3)CCCCC2)cc1	x	x	6.5%	x
CCOC(=O)NCc1ccc2[nH]c(C)cc2c1	0.4%	19.3%	-0.7%	25.8%
CCN1C(=O)C(Cc2nc3ccccc3c(=O)n2-c2ccc(OC)cc2)c2ccccc21 (stereo not drawn)	x	x	2.4%	x
C=CCNC(=O)c1ccc2c3n(nc2c1)-c1ccccc1CO3	14.1µM*	u	u	-61.2%
COc1cc(O)oc1C=Nc1ccc(C(=O)O)cc1	25.1µM*	u	u	x
Oc1ccc2ccccc2c1N=Nc1ccccn1	-13.9%	35.5µM*	-3.8%	-181.3%
Cc1cc2cc(CNC(=S)Nc3ccc(OC(F)F)cc3)ccc2[nH]1	7.3%	1.1%	-4.2%	u
Cc1ccc(C(=O)COC(=O)C(Cc2c[nH]c3ccccc23)NC(=O)c2ccc(C(C)(C)C)cc2)cc1 (stereo not drawn)	x	x	-14.2%[15.4 µM]	x
CCOc1cc(C(=O)Nc2cc(C)ccn2)cc(OCC)c1OCC	3.5%	-20.3%	2.4%	-75.7%
Cc1ccc(-c2nc(N)sc2CC(=O)OCC(=O)NCCC(C)C)cc1	-1.6%	7.8%	-17.6%	-3.2%
CCN(CC)c1ccc(-n2nc3cc(C)c(NC(=O)c4ccccc4F)cc3n2)cc1	x	x	-0.9%	x
Cc1ccccc1-n1c([C@@H]2C[C@H]2c2ccccc2)n[nH]c1=S	11.2µM*	-5.6%	u	3.1%
CCN(CC)Cc1ccc(NC(=O)c2sc3cc(Cl)ccc3c2Cl)cc1	-3.9%	28.2µM*	-1.0%	6.5%
COc1ccc(OC)c(C2CC(=O)N3CN(c4cccc(Cl)c4C)CSC3=C2C#N)c1 (stereo not drawn)	-1.6%	0.6%	3.55µM*	-34.3%
CC(C)(C)c1ccc(C(=O)CCCN2CCC(OC(c3ccccc3)c3ccccc3)CC2)cc1	x	x	-1.7%	x
CCOC(=O)N1CCN(c2cc(NCCC(=O)O)c3c4c(onc24)-c2ccccc2C3=O)CC1	15.8µM*	u	-15.4%	-8.0%
Cc1ccc(C)c(NC(=O)NC2CCCCCCC2)c1	1.1%	3.4%	-10.1%	-6.8%
Cc1cc(NC(=O)c2ccc(NC(=O)CCS(=O)(=O)c3cccs3)cc2)ccc1Br	x	x	-7.5%	x
O=C(Nc1c(C(=O)N2CCN(c3ccccc3F)CC2)oc2ccccc12)c1ccc(Br)o1	x	x	-1.9%	x
SMILES	LmPK inh	RE007 growth inh	TbPYK inhibitor	NS1 inh
Cn1c(/N=C/c2ccc3c(c2)OCO3)nc2ccccc21	12.6µM*	-6.3%	-15.4%	9.3%
Cc1c(C(=O)Oc2cccc3cccnc23)oc2ccccc12	1.5%	39.8µM*	3.6%	-54.6%
CN1C[C@H]2c3ccccc3Oc3ccc(Cl)cc3[C@@H]2C1	x	x	4.8%	x
Cc1cc(-c2n[nH]c(=S)n2/N=C/c2ccc(Br)s2)n[nH]1	-18.0%	x	1.12µM*	26.8%
O=C(Nc1ccc2c(c1)OCO2)c1cccs1	25.1µM*	u	-14.2%	-40.4%
CCOc1cccc(N2C(=O)CC(N(CCc3ccc(OC)c(OC)c3)C(=O)CC)C2=O)c1 (stereo not drawn)	-0.5%	-1.2%	0.0%	-11.0%
O=S(=O)(Nc1cccc2ccccc12)c1cccs1	1.1%	-3.1%	-0.7%	1.5%
COc1cccc(C(=O)Nc2nc3ccccc3[nH]2)c1	14.1µM*	u	-19.1%	-5.6%
COc1ccccc1C(=O)Nc1nc2ccccc2[nH]1	11.2µM*	u	10µM*	-44.5%
Cc1c(Cl)c(-c2n[nH]c(=S)n2-c2ccccc2)nn1C	-11.6%	-0.9%	2.82µM*	2.9%
Cc1nn(-c2nc3ccccc3[nH]2)c(=O)c2ccccc12	7.08µM*	6.31µM*	u	x
CC1=C[C@@H](O)CC(C)(C)[C@@H]1/C=C/C(C)=C/C=C/C(C)=C/C=C/C=C(C)/C=C/C=C(C)/C=C/C1=C(C)C[C@H](O)CC1(C)C	x	x	3.7%	x
O=C(/C=C\Nc1ccc2c(c1)OCO2)c1ccccn1	3.55µM*	-19.7%	-22.6%	-22.7%
CCC(=O)N1c2ccccc2CC1C(=O)NCc1ccccc1Cl (stereo not drawn)	x	x	4.9%	x
O=c1c2ccccc2cnn1Cc1nnc(-c2cccs2)o1	-5.4%	32.3%	2.3%	-14.0%
COc1cccc(C=Nc2ccccc2C#N)c1O	14.1µM*	-11.5%	-14.2%	8.5%
Cc1ccc(-n2c(C)cc(/C=N/NC(=O)c3ccncc3)c2C)cc1	-0.2%	2.7%	2.6%	9.5%
Oc1[nH]c2ccccc2c1N=Nc1ccccn1	x	2.8%	3.7%	x
C=CCN1C(=O)/C(=C/c2cccs2)C(=O)NC1=S	7.9%	u	35.5µM*	-2.0%
CCN(CC)S(=O)(=O)c1cccc(-c2n[nH]c(=S)n2CC(C)C)c1	u	0.0%	8.91µM*	x
NC(=O)NC(=O)CC1S/C(=N/N=C/c2ccccc2)NC1=O (stereo not drawn)	0.1%	-10.3%	0.9%	12.5%
CCCCCCCCCCCCCCCC(=O)OCC(O)C1OC(=O)C(O)=C1O (stereo not drawn)	x	x	-0.9%	x
Fc1ccc(-n2nnc(-c3cccnc3Cl)n2)cc1	-25.6%	-23.9%	-0.8%	-7.1%
O=C1CC(Sc2nnnn2-c2ccccc2)C(=O)N1c1cccc(Cl)c1 (stereo not drawn)	0.6%	7.08µM*	u	-59.3%
Cc1ccc2c(c1)CC1(CN2C)C(=O)OC(C)(C)OC1=O	15.8µM*	-11.0%	-2.1%	7.9%
SMILES	LmPK inh	RE007 growth inh	TbPYK inhibitor	NS1 inh
COc1cc(N=c2ssnc2Cl)cc(OC)c1	-21.7%	u	28.2µM*	-30.9%
S=c1[nH]nc(-c2cccc(Cl)c2)n1Cc1ccccc1	u	4.2%	u	-0.4%
CCn1c(-c2cc(Cl)ccc2OC)n[nH]c1=S	u	38.4%	11.2µM*	1.3%
C[C@@H]1c2ccccc2Cn2cc3c(c21)C(=O)c1cccc(OP(=O)(O)OCc2ccccc2)c1C3=O	x	x	x	-3.1%
CCn1c2ccccc2c2cc(N=C3SC(CC(=O)Nc4ccccc4OC)C(=O)N3CCOC)ccc21 (stereo not drawn)	4.4%	-8.3%	-6.9%	u
CCN(CC)S(=O)(=O)c1cccc(-c2n[nH]c(=S)n2Cc2ccccc2)c1	-1.7%	14.4%	5.62µM*	x
O=C(C1CCN(C2CC(=O)N(Cc3ccccc3)C2=O)CC1)N1CCCCCC1 (stereo not drawn)	-5.7%	u	6.8%	-68.5%
CCOc1cc(C=NNC(=O)c2cccc(S(=O)(=O)N3CCCC3)c2)ccc1O	x	-29.3%	0.6%	x
COc1ccc(C(=O)CCN2CCCCCC2)cc1	2.2%	7.08µM*	0.4%	1.3%
Cc1nn(-c2ccc(Cl)cc2)c(=O)c2ccccc12	1.3%	-7.4%	-2.8%	-0.8%
S=c1[nH]nc(CCc2ccccc2)n1Cc1ccccc1	8.91µM*	-0.2%	3.98µM*	6.4%
Cn1c(/C=N/c2nc3ccccc3[nH]2)nc2ccccc21	-1.2%	-3.7%	-1.7%	-47.2%
COc1ccc(NC(=O)CC2SC(=O)NC2=O)cc1 (stereo not drawn)	3.2%	-27.5%	-1.4%	x
c1ccc2sc(-c3ccc4c(c3)OCO4)nc2c1	10µM*	u	u	-14.6%
